Screening data (PubChem)
The list is not random: actives were taken first. Their share in the collection is about 5.4%.
rCAG RNA binder: r(CAG) repeat RNA binding. TO-PRO-1 dye displacement fluorescence. inhibition, % at 3 µM. 1.3% of 370,000 active. AID 651821;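 active = inhibition above the plate cutoff, the mean of all test compounds on that plate plus 3 SD, cut at about 35% in these data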;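 note: higher means more dye released from RNA so lower well fluorescence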
A3G deaminase: blocks human APOBEC3G single-stranded DNA deamination. AID 493012. inhibition, % at 20 µM. 0.28% of 330,000 active. recombinant A3G, ssDNA deamination FAM/TAMRA fluorescence. Q9HC16;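 active = inhibition of at least 40% at 20 µM, with no more than 30% in the related APOBEC3A deaminase screen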
Target sequence (Q9HC16 whole entry, looked up): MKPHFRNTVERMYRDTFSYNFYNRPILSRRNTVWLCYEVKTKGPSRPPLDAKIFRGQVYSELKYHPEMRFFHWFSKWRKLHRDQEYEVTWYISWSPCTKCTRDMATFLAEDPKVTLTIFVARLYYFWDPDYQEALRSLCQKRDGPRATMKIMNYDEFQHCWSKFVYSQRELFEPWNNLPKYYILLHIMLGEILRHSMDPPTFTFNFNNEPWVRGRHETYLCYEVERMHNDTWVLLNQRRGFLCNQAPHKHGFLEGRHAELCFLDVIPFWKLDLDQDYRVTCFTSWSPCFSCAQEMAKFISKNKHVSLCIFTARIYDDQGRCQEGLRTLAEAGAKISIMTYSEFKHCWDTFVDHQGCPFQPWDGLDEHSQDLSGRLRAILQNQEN
PHOSPHO1 block: blocks human PHOSPHO1 phosphatase activity. Q8TCT1. recombinant PHOSPHO1, absorbance phosphatase assay. inhibition, % at 13.3 µM. 1.1% of 290,000 active; in the data active = inhibition above about 60%
aDG glyco act: alpha-DG glycosylation activation. Pro5-aDG cells, alpha-DG glycosylation AlphaScreen (IIH6); 0% Pro5, 100% B10-LARGE cell signal. activation, % at 10 µM. 0.22% of 360,000 active;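 active = activation of at least 8% versus controls, or a plate z-score of at least 8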;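 note: Pro5 are CHO cells carrying HIG-tagged alpha-DG that lacks glycosylation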
A3A deaminase: blocks human APOBEC3A ssDNA deamination; 0.41% of 330,000 active; recombinant A3A, FAM/TAMRA ssDNA deamination fluorescence; AID 493011; inhibition, % at 20 µM; P31941;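 active = at least 40% inhibition at 20 µM here, with at most 30% in a related deaminase screen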
Target sequence (P31941 whole entry, looked up): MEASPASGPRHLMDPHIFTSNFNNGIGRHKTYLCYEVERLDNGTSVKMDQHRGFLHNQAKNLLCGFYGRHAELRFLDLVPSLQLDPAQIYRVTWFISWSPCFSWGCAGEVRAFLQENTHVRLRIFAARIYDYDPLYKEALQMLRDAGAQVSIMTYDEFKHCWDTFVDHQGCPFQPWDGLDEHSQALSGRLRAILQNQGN
ALR inh: blocks human ALR sulfhydryl oxidase activity; P55789; inhibition, % (no concentration beside the values); purified ALR, DTT oxidation, H2O2 HRP-luminol luminescence; 3.8% of 290,000 active;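 active = mean replicate inhibition above about 79%, with every replicate also reaching it, limit read from the data; inconclusive = only one of the two criteria met; inactive = mean below limit and not every replicate reaching it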
A number is an active result; . = inactive; ? = inconclusive; / = no result given.

SMILES	rCAG RNA binder	A3G deaminase	PHOSPHO1 block	aDG glyco act	A3A deaminase	ALR inh
COc1cc(/C=C2/C(=O)ON=C2C)cc(Cl)c1O	.	.	.	.	.	91
O=C(OCC(=O)N1CCN(C(=O)c2ccco2)CC1)c1cc(-c2ccccc2)nc2ccccc12	.	.	61	.	.	.
COc1ccc(Cn2cc(COC(=O)N3CCCC3)nn2)cc1	.	/	/	/	/	/
Cc1ccc(NC(=O)CSc2nc(=O)cc(N)n2-c2ccccc2)cc1	.	.	.	.	.	/
CCOC(=O)/C(=C/c1c[nH]c2ccccc12)NC(C)=O	.	.	.	.	.	97
N#Cc1ccccc1NC(=O)COC(=O)/C=C/c1cn(-c2ccccc2)nc1-c1ccc(Cl)cc1	.	/	60	.	/	/
O=C(Nc1cccnc1)NC1CCCCC1	.	.	68	.	.	.
COc1ccccc1-c1nnc2n1N=C(C)CS2	.	.	73.8	.	.	.
COc1cc(N/N=C(\C)c2ccc(N)cc2)nc(-c2ccccc2)n1	.	.	.	.	.	97.8
COc1ccc(CCNC(=O)c2cc(-c3cc(C)ccc3O)n[nH]2)cc1OC	.	.	.	.	.	96
NC(=O)c1ccc(NC(=O)CSC2=Nc3ccccc3C3CC=NN23)cc1 (configuration not stated)	/	.	.	.	.	99
CCOC(=O)c1ccc(NC(=O)CSC2=NC(=O)C(CC)C(=O)N2)cc1 (configuration not stated)	.	.	.	.	.	99
COc1ccc(N2CCN(C(=O)CCC(=O)N3CCOc4ccc(C)cc43)CC2)cc1	.	.	.	.	.	97
OCc1ccccc1N=c1ssnc1Cl	/	.	91	/	.	.
O=C(CCCN1C(=O)/C(=C\c2cccs2)SC1=S)Nc1ccccc1O	.	/	/	.	/	/
Cc1c(C(=O)O)sc(S(=O)(=O)N2CCN(C(=O)CC(C)c3ccccc3)CC2)c1C(=O)O (configuration not stated)	.	/	/	.	/	/
O=C(OCc1cn([C@H]2CN(CC3CCCCC3)[C@@H](c3ccc(Cl)cc3)C[C@@H]2O)nn1)c1ccccc1	.	/	/	.	/	/
CCC(CO)Oc1cc(NCc2ccc(C(C)(C)C)cc2)c2ncn(C(C)C)c2c1 (configuration not stated)	.	.	/	5.2	.	.
O=C(CCc1ccccc1)N[C@H]1[C@@H](OC(=O)c2cccnc2)CCC[C@]12C(=O)N(Cc1ccccc1)c1ccccc12	.	/	/	/	/	/
O=c1c([N+](=O)[O-])c(O)c2ccccc2n1Cc1ccccc1	.	.	.	.	.	99
Cc1ccc2c(c1)NC(=O)c1cccnc1N2	.	.	.	.	.	98
Nc1nc2c(ncn2[C@@H]2O[C@H](C(=O)N[C@H](Cc3ccccc3)C(=O)O)[C@@H](O)[C@H]2O)c(=O)[nH]1	.	/	/	/	/	/
Cc1ccc(N=C(NO)c2nonc2N)cc1	.	.	.	.	.	92
CCN1CCCc2cc(CN(CCN3CCOCC3)C(=O)Nc3ccc(C)c(C)c3)ccc21	.	.	.	.	.	99
CCOC(=O)c1ccc2c(c1)C1C=CCC1C(C(=O)O)N2 (configuration not stated)	/	.	.	/	.	.
SMILES	rCAG RNA binder	A3G deaminase	PHOSPHO1 block	aDG glyco act	A3A deaminase	ALR inh
Cc1csc(NC(=O)CSC2=NCCS2)n1	.	.	.	.	.	99.2
CC(=O)Nc1cc(-c2ccc(C(=O)NC3CC3)cc2)cn2c(-c3cccc(C(F)(F)F)c3)cnc12	.	/	/	.	/	/
Cc1cc(NC(=O)Nc2cccc(C)c2C)no1	.	.	.	.	.	99
CCOc1ccc(-c2csc(NC(=O)CSC3=NC(=O)CN3C(C)=O)n2)c2ccccc12	.	.	.	.	.	98.6
COCc1cc(N2CCN(C(=O)OC(C)(C)C)C[C@H]2C)ccc1N1CCS(=O)(=O)CC1	.	/	/	/	/	/
Cc1cc(C)nc(NS(=O)(=O)c2ccc(NC(=O)NC3CCCCC3)cc2)n1	.	.	.	.	.	98.4
c1ccc(-c2nnc(SCc3nc4ccccc4[nH]3)n2Cc2ccco2)cc1	.	.	96	.	.	.
COc1ccc(/C=N/NC(=O)CCc2c(C)n[nH]c2C)cc1O	.	.	.	.	.	99
Oc1c(Br)cc(Br)cc1CNc1cccc2cccnc12	.	.	.	.	.	.
O=C(NCCc1ccccc1)c1cc2sccc2n1Cc1ccccc1	.	.	.	.	.	.
C=CCN(Cc1ccc2c(c1)OCO2)C(C#Cc1ccccc1)c1ccccc1C(F)(F)F (configuration not stated)	.	/	/	/	/	/
CCOC(=O)N(C)[C@H]1C[C@H]2c3[nH]c4c(-c5ccccc5)cccc4c3CCN2C(=O)[C@H]1[C@H](C)O	.	/	/	/	/	/
CCN1C(=O)N(C(C)=O)[C@@H]2C[C@H](C(=O)N3CCCC3)[C@H](C)[C@H](c3ccccc3)C[C@@H]21	.	/	/	/	/	/
C=CCNc1sc(C(=O)c2ccc(C)cc2)c(N)c1C#N	.	.	95.9	.	.	.
CCN(CC)C(=O)N1c2ccccc2Sc2ccccc21	.	.	.	.	.	?
O=C1S/C(=C/c2ccc(N3CCOCC3)o2)C(=O)N1Cc1c(F)cccc1Cl	.	.	69	.	.	.
Cc1c(Br)c(=O)oc2c(Br)c(O)c(O)cc12	.	/	.	.	/	98.3
COc1ccc(C(=O)Oc2cc(N)n(S(=O)(=O)c3ccccc3)n2)cc1	.	.	.	.	.	.
COC(=O)[C@]12C[C@H](CC(=O)N3CCCCC3)C(=O)N(Cc3ccco3)C1=C[C@H](COCc1ccccc1)O[C@@H]2C	.	/	/	/	/	/
CCc1nnc(SCC(=O)Nc2ccccc2Cl)nc1CC	.	.	.	.	.	98
CCC(CO)Oc1cc(NCc2ccccc2)c2ncn(C(C)C)c2c1 (configuration not stated)	.	.	/	.	.	.
CC(=O)Nc1ccc(SCC(=O)N(CCC#N)c2ccc(C)cc2)cc1	.	.	.	.	.	97
Nc1nc(CCl)nc(Nc2ccccc2)n1	.	.	.	.	.	87.3
NC(Cc1ccc(C(F)(F)F)cc1)c1csc(Nc2cc(NCc3ccco3)ncn2)n1 (configuration not stated)	.	/	/	.	/	/
Cn1c(=O)c2cc(S(=O)(=O)N3CCN(c4ccccc4Cl)CC3)ccc2n(C)c1=O	.	/	/	/	/	/
